# Test results as given in PubChem BioAssay (NCATS).
# Unmarked numbers belong to inactive results. Calls follow the shape of the dose curve; as a rule, active = well fitted curve in the direction sought with a large enough effect; inconclusive = small, poorly fitted or top-dose-only effect, or effect the other way, or another doubt; inactive = no such curve, though single readings can be large or run the other way.
# Assay: Inducers of the Endoplasmic Reticulum Stress Response (ERSR) in human glioma: Validation (AID 504836); also: 0% is about no effect
# Settings: human glioma cells, ER stress response reporter; series mostly up to 38.3 µM; activation: at the top concentration
# Summary of the method: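 Stably transfected U87-MG glioma cells carrying a GRP78-based luciferase sensor; 16 h compound incubation. Luminescence end-point read 10 min after Bright-Glo addition at room temperature.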
row,Structure (SMILES),activation [%]
1,CCn1nc(C(=O)O)c(=O)c2cc3c(cc21)OCO3,-3.52
2,NCCCCCC(=O)O,-1.03
3,CCN1CCCC1CNC(=O)c1cc(S(=O)(=O)CC)c(N)cc1OC (configuration not stated),-3.25
4,CCN(CC)CCOC(=O)c1ccc(N)cc1,1.92
5,CC(=O)OCC1=C(C(=O)O)N2C(=O)[C@@H](NC(=O)Cc3cccs3)[C@H]2SC1,2.12
6,CC(CCc1ccc(O)cc1)NCCc1ccc(O)c(O)c1 (configuration not stated),2.75
7,NC(N)=Nc1nc(CSCC/C(N)=N/S(N)(=O)=O)cs1,-2.47
8,O=c1[nH]cnc2[nH]ncc12,-2.7
9,CCN1CCC[C@H]1CNC(=O)c1cc(S(N)(=O)=O)ccc1OC,-3.06
10,NC/C=C/C(=O)O,4.31
11,CN(C)CCOC(=O)COc1ccc(Cl)cc1,0.5
12,Nc1ncnc2c1ncn2[C@@H]1O[C@H](CO)[C@@H](O)[C@H]1O,-1.57
13,Clc1cccc(Cl)c1NC1=NCCN1,-1.88
14,Cc1nc2ccccn2c(=O)c1CCN1CCC(C(=O)c2ccc(F)cc2)CC1,-0.871
15,Cc1scc2c1N(C(=O)CN1CCN(C)CC1)c1ccccc1NC2=O,-0.791
16,C[C@](N)(Cc1ccc(O)cc1)C(=O)O,0.788
17,N[C@@H](COP(=O)(O)O)C(=O)O,-0.864
18,CCN1CCC[C@H]1CNC(=O)c1c(O)c(Cl)cc(Cl)c1OC,-0.76
19,Nc1cc(=O)[nH]c(N)n1,0.0828
20,CCn1cc(C(=O)O)c(=O)c2cc(F)c(N3CCNC(C)C3)c(F)c21 (configuration not stated),-0.628
21,CN1C(C(=O)Nc2ccccn2)=C(O)c2ccccc2S1(=O)=O,-0.518
22,CNC[C@H](O)c1cccc(O)c1,-2.53
